From publication PMC5540273 (PLoS ONE, 2017)

system: T1, JNK3; settings: concentration: 1 μM, replicates: in singlicate; n = 1
T1 construct: gene MAPK10
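Further: KINOMEscan kinase panel screen.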

Row | Structure (SMILES) | %Inh
1 | COc1cc2ncnc(Nc3ccc(OCc4ccccc4Br)c(Cl)c3)c2cc1OC.Cl [GI261590] | 0%
2 | CSc1nn2c(=O)cc(N3CCOCC3)nc2n1Cc1cccc(Cl)c1Cl [GSK2347225] | 10%
3 | Fc1cccc(COc2ccc(Nc3ncnc4sc(-c5ccc[nH]5)cc34)cc2Cl)c1 [GW707818] | 0%
4 | Cl.O=S(=O)(c1cccc(F)c1)c1ccc(Nc2ncnc3cc(Br)sc23)cc1Cl [GSK306886] | 4%
5 | CN1c2ccc(-c3ccc(C(=O)NCCO)cc3)cc2-c2[nH]ncc2S1(=O)=O | 0%
6 | Nc1nc(-c2ccc3c(N)n[nH]c3c2)cc(N2CCCCC2)n1 [GSK2228768] | 0%
7 | Cn1ccc2ncnc(Oc3ccc(NC(=O)Nc4cccnc4)c(Cl)c3)c21 | 0%
8 | Clc1cc(Nc2ncnc3cc[nH]c23)ccc1OCc1ccccn1 | 53%
9 | Cl.Cl.c1ccc(-c2cc3ccncc3cc2OC2CCNCC2)cc1 [GSK1122999] | 0%
10 | Fc1ccc(Nc2nccc(-c3c(-c4ccc(Cl)cc4)nn4ncccc34)n2)cc1F [GW829058] | 56%
11 | C[C@H]1CC[C@@H](C(=O)Nc2ccccc2)CN1c1cc(-c2ccc3c(N)n[nH]c3c2)nc(N)n1 [GSK2283293] | 1%
12 | FC(F)(F)c1cc(Nc2nccc(-c3c(-c4ccc(Cl)cc4)nn4ncccc34)n2)ccc1Cl [GW829351] | 65%
13 | FC(F)(F)c1ccc(-c2cc(-c3c[nH]nc3-c3ccccn3)ccn2)cc1 [GW599550] | 0%
14 | Nc1nc(-c2cccnc2)c(-c2ccnc3ccccc23)s1 [GW684083] | 11%
15 | Cl.c1ccc(Cn2ncc3cc(Nc4ncnc5ccccc45)ccc32)cc1 [GW273749] | 0%
16 | O=C(NCCCN1CCCC1=O)c1cnc(NCc2cc(Cl)ccc2Cl)nc1NC1CCNCC1 | 0%
17 | Cc1ccc(O)cc1Nc1cc(C(F)(F)F)nc2ccc(-c3ccncc3)cc12 [GW630823] | 0%
18 | C[C@@H]1CCN(C(=O)CO)C[C@@H]1N(C)c1ncnc2[nH]ccc12 | 0%

Row | Structure (SMILES) | %Inh
19 | COc1ccc(NC(=O)Nc2ccc(C)c(-c3ccc(C(=O)Nc4ccncc4)cc3)c2)cc1 [GSK1398475] | 0%
20 | O=c1cc(N2CCOCC2)nc2n(Cc3cccc(Cl)c3)ccn12 [GSK2296823] | 7%
21 | CC(C)N1CCC(n2cnc(-c3ccc(F)cc3)c2-c2ccnc(N)n2)CC1 [SB-223132] | 0%
22 | Clc1cccc(-c2nc(Nc3ccncc3)c3ccccc3n2)c1 [GW873004] | 0%
23 | COC(=O)c1c(-c2ccccc2)c2cc(Cl)ccc2c(=O)n1Cc1ccc(S(C)(=O)=O)cc1 | 99.4%
24 | Oc1ccc2ncnc(Nc3ccc(OCc4ccccc4)cc3)c2c1 [GI262866] | 0%
25 | COc1cc2c(Nc3cccc(NC(=O)c4ccccc4)c3)ncnc2cc1OCCCN1CCOCC1 [GSK223810] | 31%
26 | CCc1nc(-c2cccc(C)c2)c(-c2ccnc(NC(=O)c3ccccc3)c2)s1 | 93.3%
27 | Clc1ccc(-c2cc(-c3c[nH]nc3-c3ccccn3)ccn2)cc1 [GW681251] | 33%
28 | Nc1nc(-c2ccc3c(N)n[nH]c3c2)cc(N2CCC[C@@H](C(=O)Nc3ccccc3)C2)n1.O=C(O)C(F)(F)F.O=C(O)C(F)(F)F [GSK2288359] | 0%
29 | CCn1c(-c2ccncc2)nc2cnccc21 [SB-735216] | 17%
30 | Cn1ccc2ncnc(Nc3ccc(Oc4cccc(Cl)c4)c(Cl)c3)c21 | 0%
31 | Fc1ccc(-c2ncn(CCCNCc3ccccc3)c2-c2ccncc2)cc1 | 57%
32 | CC(C)(C)OC(=O)NC1CCCN(c2cc(-c3ccc4c(N)n[nH]c4c3)nc(N)n2)C1 (stereo not shown) [GSK2286096] | 7%
33 | CC(=O)Nc1n[nH]c2ncc(-c3ccccc3)cc12 [SB-548492] | 17%
34 | COc1ccc(Nc2nccc(N3CCC(NC(=O)Nc4ccc5c(c4)OCO5)C3)n2)cc1 (stereo not shown) [GSK1379745] | 20%
35 | CN1CCC(n2cnc(-c3ccc(F)cc3)c2-c2ccnc(NC3CCNCC3)n2)CC1 [SB-229482] | 92.4%

system: KIT-autoinhibited; settings: concentration: 1 μM, replicates: in singlicate; n = 1

Row | Structure (SMILES) | %Inh
36 | COc1cc2ncnc(Nc3ccc(OCc4ccccc4Br)c(Cl)c3)c2cc1OC.Cl [GI261590] | 0%
37 | CSc1nn2c(=O)cc(N3CCOCC3)nc2n1Cc1cccc(Cl)c1Cl [GSK2347225] | 0%
38 | Fc1cccc(COc2ccc(Nc3ncnc4sc(-c5ccc[nH]5)cc34)cc2Cl)c1 [GW707818] | 0%
39 | Cl.O=S(=O)(c1cccc(F)c1)c1ccc(Nc2ncnc3cc(Br)sc23)cc1Cl [GSK306886] | 0%
40 | CN1c2ccc(-c3ccc(C(=O)NCCO)cc3)cc2-c2[nH]ncc2S1(=O)=O | 17%
41 | Nc1nc(-c2ccc3c(N)n[nH]c3c2)cc(N2CCCCC2)n1 [GSK2228768] | 0%
42 | Cn1ccc2ncnc(Oc3ccc(NC(=O)Nc4cccnc4)c(Cl)c3)c21 | 0%
43 | Clc1cc(Nc2ncnc3cc[nH]c23)ccc1OCc1ccccn1 | 11%
44 | Cl.Cl.c1ccc(-c2cc3ccncc3cc2OC2CCNCC2)cc1 [GSK1122999] | 0%
45 | Fc1ccc(Nc2nccc(-c3c(-c4ccc(Cl)cc4)nn4ncccc34)n2)cc1F [GW829058] | 12%
46 | C[C@H]1CC[C@@H](C(=O)Nc2ccccc2)CN1c1cc(-c2ccc3c(N)n[nH]c3c2)nc(N)n1 [GSK2283293] | 16%
47 | FC(F)(F)c1cc(Nc2nccc(-c3c(-c4ccc(Cl)cc4)nn4ncccc34)n2)ccc1Cl [GW829351] | 1%
48 | FC(F)(F)c1ccc(-c2cc(-c3c[nH]nc3-c3ccccn3)ccn2)cc1 [GW599550] | 0%
49 | Nc1nc(-c2cccnc2)c(-c2ccnc3ccccc23)s1 [GW684083] | 0%
50 | Cl.c1ccc(Cn2ncc3cc(Nc4ncnc5ccccc45)ccc32)cc1 [GW273749] | 0%
51 | O=C(NCCCN1CCCC1=O)c1cnc(NCc2cc(Cl)ccc2Cl)nc1NC1CCNCC1 | 0%
52 | Cc1ccc(O)cc1Nc1cc(C(F)(F)F)nc2ccc(-c3ccncc3)cc12 [GW630823] | 0%
53 | C[C@@H]1CCN(C(=O)CO)C[C@@H]1N(C)c1ncnc2[nH]ccc12 | 0%

Row | Structure (SMILES) | %Inh
54 | COc1ccc(NC(=O)Nc2ccc(C)c(-c3ccc(C(=O)Nc4ccncc4)cc3)c2)cc1 [GSK1398475] | 0%
55 | O=c1cc(N2CCOCC2)nc2n(Cc3cccc(Cl)c3)ccn12 [GSK2296823] | 4%
56 | CC(C)N1CCC(n2cnc(-c3ccc(F)cc3)c2-c2ccnc(N)n2)CC1 [SB-223132] | 0%
57 | Clc1cccc(-c2nc(Nc3ccncc3)c3ccccc3n2)c1 [GW873004] | 1%
58 | COC(=O)c1c(-c2ccccc2)c2cc(Cl)ccc2c(=O)n1Cc1ccc(S(C)(=O)=O)cc1 | 0%
59 | Oc1ccc2ncnc(Nc3ccc(OCc4ccccc4)cc3)c2c1 [GI262866] | 0%
60 | COc1cc2c(Nc3cccc(NC(=O)c4ccccc4)c3)ncnc2cc1OCCCN1CCOCC1 [GSK223810] | 0%
61 | CCc1nc(-c2cccc(C)c2)c(-c2ccnc(NC(=O)c3ccccc3)c2)s1 | 6%
62 | Clc1ccc(-c2cc(-c3c[nH]nc3-c3ccccn3)ccn2)cc1 [GW681251] | 0%
63 | Nc1nc(-c2ccc3c(N)n[nH]c3c2)cc(N2CCC[C@@H](C(=O)Nc3ccccc3)C2)n1.O=C(O)C(F)(F)F.O=C(O)C(F)(F)F [GSK2288359] | 4%
64 | CCn1c(-c2ccncc2)nc2cnccc21 [SB-735216] | 10%
65 | Cn1ccc2ncnc(Nc3ccc(Oc4cccc(Cl)c4)c(Cl)c3)c21 | 0%
66 | Fc1ccc(-c2ncn(CCCNCc3ccccc3)c2-c2ccncc2)cc1 | 4%
67 | CC(C)(C)OC(=O)NC1CCCN(c2cc(-c3ccc4c(N)n[nH]c4c3)nc(N)n2)C1 (stereo not shown) [GSK2286096] | 0%
68 | CC(=O)Nc1n[nH]c2ncc(-c3ccccc3)cc12 [SB-548492] | 21%
69 | COc1ccc(Nc2nccc(N3CCC(NC(=O)Nc4ccc5c(c4)OCO5)C3)n2)cc1 (stereo not shown) [GSK1379745] | 0%
70 | CN1CCC(n2cnc(-c3ccc(F)cc3)c2-c2ccnc(NC3CCNCC3)n2)CC1 [SB-229482] | 0%
